Laboratory results: PubChem BioAssay (EPA / NIEHS)
Records with an inconclusive call do not appear. The source made the active and inactive calls. Rule for the calls: active = hit-call score of the fitted dose curve at least 0.9, where 1 is the maximum; inconclusive = response in the unintended direction; inactive = score below 0.9.

Legend:
[1] = VALA_MIGHUV1_ScratchOnly_WoundArea: VALA Sciences human Umbilical Vein Endothelial Cell Migration (MIGHUV) Assay, Area of Scratch Wound Inhibited Recovery (AID 2284336)
Procedure, shortened: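 HUVEC monolayers (9000 cells/well) were scratched after 24 h, dosed within 30 min (six concentrations, triplicate, 0.1% DMSO), allowed 24 h recovery, then fixed. Hoechst-stained nuclei in the wound imaged; cytochalasin D as reference.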

[2] = VALA_TUBIPS_Agonist_CellCount: Viability Assessment in the VALA Sciences human iPS-derived Endothelial Tubule Formation (TUBIPS) Agonism Assay (AID 2284338)

COCc1cnc(C2=NC(C)(C(C)C)C(=O)N2)c(C(=O)O)c1 (configuration not stated)
outcome [1]: inactive | outcome [2]: inactive
